Bioassay records as filed in PubChem.
A selection: hits, their analogues and other compounds. The true share with any hit is near 8.2%.
KB-3-1 tox: kills parental KB-3-1 adenocarcinoma cells. AID 1347075. Potency, µM (series often up to 46.1 µM), most hits filed as cytotoxic. 400,000 tested, 1.4% active. KB-3-1 viability, CellTiter-Glo ATP luminescence, 72 h; note: % is set by controls: 0 for no effect and ±100 for the full control effect; nearly all actives have a fitted effect of over 60% in size
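Here the drug-naive KB-3-1 line serves as comparator for MDR sub-line selectivity; cells received compound titrations, 72 h at 37 °C, then CellTiter-Glo readout.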
ELG1 repair inh: ELG1-dependent DNA repair inhibition; HEK293T ELG1-luciferase reporter, luminescence, 16 h; DNA damage induced by 5-fluorouridine; Potency, µM (highest dose often 46.1 µM), without a hit: at the top dose activity change, negative = inhibition, usual class: inhibitors; 330,000 tested, 2.3% active; note: % is set by controls: 0 for no effect and ±100 for the full control effect; nearly all actives have a fitted effect of over 55% in size
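Luminescence from the luciferase reporter, measured 30 min after ONE-Glo reagent at room temperature, was the read-out. Beforehand, 2,000 cells per well were exposed for 16 hr at 37 °C to 5-fluorouridine together with compound or vehicle.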
MCF10A rerep: induces DNA re-replication in MCF 10a normal breast cells. MCF 10A DNA re-replication, Hoechst nuclear intensity, 48 h. Potency, µM (series often up to 46.1 µM), without a hit: top-dose activity, positive = re-replication, usual class: activators. 350,000 tested, 2.9% active. AID 624296; note: % of control where 0% means no effect; nearly all actives have a fitted effect of over 50% in size
KB-V1 cytotox: kills drug-selected multidrug resistant KB-V1 cells; 400,000 tested, 3.4% active; KB-V1 MDR cells viability, CellTiter-Glo, 72 h; Potency, µM (highest dose often 46.1 µM), hits mostly cytotoxic; note: % is set by controls: 0 for no effect and ±100 for the full control effect; nearly all actives have a fitted effect of over 60% in size
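Cytotoxicity toward P-gp-expressing KB-V1 cells was determined as loss of CellTiter-Glo luminescence after 72 h at 37 degrees C. Compounds were tested in quantitative HTS format across a concentration range, with curves fitted to normalized data.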
SW480 rerep: induces DNA re-replication in SW480 colon adenocarcinoma cells; SW480 DNA re-replication, Hoechst DNA content imaging, 48 h; Potency, µM (top dose mostly 46.1 µM), for inactives: top-dose re-replication activation, most hits filed as activators; 340,000 tested, 1.8% active; note: % of control where 0% means no effect; nearly all actives have a fitted effect of over 55% in size
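SW480 cells exposed to compounds for 48 hr at 37 C, 5% CO2, then Hoechst-stained 40 min. Nuclear DNA content imaged by fluorescence scanning (405 nm excitation, 500-530 nm emission); re-replication scored as increased high-intensity nuclei.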
An asterisk follows results filed as active. Calls come from the whole dose curve; as a rule, active = well fitted curve in the direction sought with a large enough effect; inconclusive = small, poorly fitted or top-dose-only effect, or another doubt; inactive = no such curve, though single readings can be large; an effect the other way counts as inactive or inconclusive. Potency is the fitted concentration of half-maximal effect.

For Cc1ccc(C)c(S(=O)(=O)N2CCN(C(=O)Cn3c(=O)cnc4ccccc43)CC2)c1 the results were KB-3-1 tox inactive, ELG1 repair inh -7.4%, MCF10A rerep 5.2%, KB-V1 cytotox inactive and SW480 rerep 0.0%.
C/C(=N\NC(=O)COc1cccc(C)c1)c1ccc2ccccc2c1O was read as KB-3-1 tox inconclusive, ELG1 repair inh -1.4%, MCF10A rerep 13µM*, KB-V1 cytotox inactive and SW480 rerep 23.1µM*.
Screening N=c1c(C(=O)NC2CCCCC2)cc2c(=O)n3ccccc3nc2n1Cc1ccc(F)cc1 returned KB-3-1 tox inactive, ELG1 repair inh 8.2µM*, MCF10A rerep inconclusive, KB-V1 cytotox inactive and SW480 rerep inconclusive.
For CN(C)c1ccc(/C=C/c2c(F)cnc3ccccc23)cc1 the results were KB-3-1 tox 9.2µM* and KB-V1 cytotox inconclusive.
`O=c1[nH]c(/C=C/c2ccccc2F)nc2ccccc12` gave KB-3-1 tox 4.61µM*, ELG1 repair inh inconclusive, MCF10A rerep 8.2µM*, KB-V1 cytotox 2.59µM* and SW480 rerep 3.66µM*.
`CCc1ccc(OCCCn2c(CCNC(=O)C3CCCCC3)nc3ccccc32)cc1` gave KB-3-1 tox inactive and KB-V1 cytotox inactive.
For CC1(C)OC[C@@H]2O[C@@]3(C(=O)O)OC(C)(C)O[C@@H]3[C@@H]2O1 the results were MCF10A rerep 3.3% and SW480 rerep -0.5%.
For c1ccc(OCCCCn2cnc3ccccc32)cc1 the results were KB-3-1 tox inactive, ELG1 repair inh -0.3%, MCF10A rerep 1.9%, KB-V1 cytotox inactive and SW480 rerep 4.0%.
COc1cc(/C=C2/SC(=S)N(CCC(=O)Nc3ccccc3)C2=O)cc(OC)c1OC was read as KB-3-1 tox inactive, ELG1 repair inh inconclusive, MCF10A rerep 20.6µM*, KB-V1 cytotox inactive and SW480 rerep 0.9%.
CC(=O)N1NC(=Nc2ccccc2)SC1(C)C was read as KB-3-1 tox inactive, ELG1 repair inh -5.5%, MCF10A rerep 11.5%, KB-V1 cytotox 18.4µM* and SW480 rerep -2.6%.
`CC(C)(C)c1ccc(OCCCNCc2ccccc2)cc1` gave KB-3-1 tox inconclusive, ELG1 repair inh -5.2%, MCF10A rerep 23.1µM*, KB-V1 cytotox inactive and SW480 rerep 23.1µM*.
Screening O=C1c2ccccc2C(=O)N1c1cccc(N2C(=O)c3ccccc3C2=O)n1 returned KB-3-1 tox inactive and KB-V1 cytotox inactive.
`CCCNc1nc(Nc2ccc(C)cc2)nc(N2CCCC2)n1` gave KB-3-1 tox inconclusive, ELG1 repair inh inconclusive, MCF10A rerep inconclusive, KB-V1 cytotox 4.11µM* and SW480 rerep 7.5%.
For Cc1cc(C)c2nccc(C)c2c1 the results were KB-3-1 tox inactive and KB-V1 cytotox inactive.
`C=CCc1c(C)nc(C)nc1N/N=C/c1ccccc1O` gave KB-3-1 tox inactive, ELG1 repair inh inconclusive, MCF10A rerep 18.7%, KB-V1 cytotox 7.31µM* and SW480 rerep 11.6µM*.
`Clc1nc2ccccc2cc1/C=N/Nc1nc2ccccc2[nH]1` gave KB-3-1 tox inactive, ELG1 repair inh inconclusive, MCF10A rerep -12.7%, KB-V1 cytotox inactive and SW480 rerep 2.3%.
Screening CCOC(=O)N1CCN(CCC(=O)c2ccc(OC)cc2)CC1 returned KB-3-1 tox inactive, ELG1 repair inh 23.2%, MCF10A rerep 14.6µM*, KB-V1 cytotox inactive and SW480 rerep inconclusive.
For c1ccc(CNc2nc3ccccc3[nH]2)cc1 the results were KB-3-1 tox inactive, ELG1 repair inh inconclusive, MCF10A rerep inconclusive, KB-V1 cytotox inactive and SW480 rerep inconclusive.
CCn1c2ccc(C)cc2c2nnc(NN)nc21 was read as KB-3-1 tox inactive, ELG1 repair inh inconclusive, MCF10A rerep inconclusive, KB-V1 cytotox inconclusive and SW480 rerep inconclusive.
